Only some compounds are listed: those with a hit (about 2.9% of all), similar ones and a draw of the others.
ADAM17 inh: ADAM17 inhibition, QFRET primary screen | P78536 | recombinant ADAM17, EDANS/DABCYL FRET peptide cleavage | inhibition, % at 6.95 µM | 370,000 compounds, 0.83% hits;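 active = inhibition above the mean of compounds lying between control limits plus 3 SD, set per campaign, cut at about 8.5% in these data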;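 note: 0% = DMSO-only wells as the low control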
Target sequence (P78536 215-824 limits assumed): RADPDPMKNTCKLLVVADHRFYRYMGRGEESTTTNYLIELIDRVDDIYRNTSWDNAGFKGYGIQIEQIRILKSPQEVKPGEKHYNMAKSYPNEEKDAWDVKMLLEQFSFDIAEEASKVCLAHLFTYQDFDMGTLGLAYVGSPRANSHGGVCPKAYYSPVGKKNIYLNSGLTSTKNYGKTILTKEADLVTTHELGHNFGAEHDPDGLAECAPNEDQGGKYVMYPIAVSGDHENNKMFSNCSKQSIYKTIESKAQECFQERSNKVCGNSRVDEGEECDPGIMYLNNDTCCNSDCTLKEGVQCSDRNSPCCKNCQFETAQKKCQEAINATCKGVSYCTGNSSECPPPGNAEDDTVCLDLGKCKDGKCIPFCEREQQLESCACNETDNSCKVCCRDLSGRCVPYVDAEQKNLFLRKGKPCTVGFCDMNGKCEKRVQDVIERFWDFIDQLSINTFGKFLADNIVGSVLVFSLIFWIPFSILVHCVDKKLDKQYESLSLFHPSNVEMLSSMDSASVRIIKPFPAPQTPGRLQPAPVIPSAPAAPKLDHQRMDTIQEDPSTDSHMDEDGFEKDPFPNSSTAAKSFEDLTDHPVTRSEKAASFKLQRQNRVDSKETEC
KLK7 zymogen act: activators of human kallikrein-7 zymogen | 370,000 compounds, 0.9% hits | purified proKLK7, EDANS-DABCYL substrate fluorescence; 100% is mature enzyme control, 0% vehicle | P49862 | AID 652039 | activation, % at 7 µM;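 active = activation above the mean of all tested compounds plus 3 SD, computed per campaign excluding outliers beyond control limits, cut at about 13% in these data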
ADAM10 inh: inhibitors of human ADAM10; O14672; recombinant ADAM10, EDANS/DABCYL FRET peptide cleavage, 3 h; inhibition, % at 7 µM; 370,000 compounds, 0.62% hits;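 active = inhibition above a per-campaign cutoff equal to the mean of compounds falling between control-based bounds plus 3 SD, cut at about 20% in these data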;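 note: 0% = DMSO wells while the 100% control is not disclosed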
PLC-beta3 inh: PLC-beta3 (human) inhibition, primary screen; AID 720704; Q01970; Purified PLC-beta3, fluorogenic substrate, fluorescence; inhibition, % at 12.2 µM; 370,000 compounds, 0.18% hits; in the data active = inhibition above about 11%;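 note: 0% = median of compound wells on plate and 100% = full blocker control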
PLC-gamma1 inh: blocks human PLC-gamma1 enzyme activity; P19174; purified PLC-gamma1, fluorogenic substrate, fluorescence; inhibition, % at 12.2 µM; 370,000 compounds, 0.84% hits; in the data active = inhibition above about 9.5%
ADAM10 counter: ADAM10 inhibition, counter-screen for ADAM17 exosite hits | recombinant ADAM10, EDANS/DABCYL FRET peptide cleavage, 3 h | shares compounds with ADAM17 inh | 2,900 compounds, 47% hits | inhibition, % at 6.95 µM;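 active = mean inhibition over the triplicate runs exceeds the activity threshold set in the earlier primary screen, cut at about 20% in these data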;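 note: 0% = DMSO wells and 100% = marimastat wells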
ADAM17 confirm: confirmation of inhibitors of human ADAM17 | shares compounds with ADAM17 inh | recombinant ADAM17, EDANS/DABCYL QFRET peptide cleavage | inhibition, % at 6.95 µM | 2,900 compounds, 65% hits | AID 743257;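 active = mean inhibition across replicates above the hit cutoff set in the primary screen, cut at about 8.5% in these data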;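 note: 0% = DMSO wells and 100% = marimastat wells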
Active calls of the source: *; · = not tested or not shown.

SMILES	ADAM17 inh	KLK7 zymogen act	ADAM10 inh	PLC-beta3 inh	PLC-gamma1 inh	ADAM10 counter	ADAM17 confirm
CCCCC(=O)NC(c1ccccc1OC)c1ccc2cccnc2c1O (stereo unspecified)	9.0*	0	18	-15	-9	16	7
COc1ccc(NS(=O)(=O)c2ccc3nc(COc4ccc(Cl)c(C)c4)[nH]c3c2)cc1	13*	1	19	3	2	27*	19*
CN(C)c1ccc(-c2csc(C(C)(O)c3ccc(F)c(F)c3)n2)cc1 (stereo unspecified)	13*	0	6	-10	-4	11	5
C[C@@H]1CN([C@H](C)CO)C(=O)c2cc(NS(=O)(=O)c3ccc(F)cc3)ccc2O[C@@H]1CN(C)Cc1ccc(Cl)c(Cl)c1	9.6*	0	14	4	3	39*	19*
O=S(=O)(c1ccc(Cl)cc1)N1CCCC1c1nc(-c2ccc(Cl)cc2)no1 (stereo unspecified)	9.8*	1	15	1	4	2	3
COc1ccc(C=O)cc1COc1ccccc1F	0	0	0	1	-1	·	·
Fc1ccc(COc2ccc(Br)cc2CNCC2CCCO2)cc1 (stereo unspecified)	1	1	-10	-10	0	·	·
O=C(Nc1cccc(F)c1)N(Cc1ccc(Cl)cc1)CC(O)C(F)(F)F (stereo unspecified)	9.9*	-1	9	4	6	36*	20*
N#CCCN(CCN1CCCC1)S(=O)(=O)c1ccc(-c2ccc([N+](=O)[O-])cc2)cc1	-4	1	-2	-1	0	·	·
CCc1ccccc1NC(=O)CCC(=O)N1CCN(C(C)=O)CC1	-1	0	-2	5	2	·	·
COc1ccc2c(c1)C(=O)N(CCc1ccc(S(=O)(=O)NC(=O)NC3CCCCC3)cc1)C(=O)C2(C)C	-31	0	-79	-40	-22	·	·
CCOC(=O)C1=C(CSc2nc3c(cc2C#N)CN(C)CC3)OC(N)=C(C#N)C1c1ccncc1 (stereo unspecified)	-19	2	-69	-190	-159	·	·
O=C(Nc1cccc(Cl)c1)c1cccc(Oc2ccc([N+](=O)[O-])cc2Cl)c1	9.7*	0	16	4	6	23*	15*
CCCS(=O)(=O)N1CCCC(c2nc(-c3cccc(OC)c3)no2)C1 (stereo unspecified)	-6	0	-2	-3	-2	·	·
COC(=O)[C@H](CC(C)C)N(CCCc1cn(Cc2ccccc2)nn1)S(=O)(=O)c1ccccc1Br	13*	0	19	9	5	36*	15*
Cc1ccc(S(=O)(=O)N2CCN(C(=O)COC(=O)c3ncc(Cl)c(Cl)c3Cl)CC2)c(C)c1	9.0*	1	-11	-5	2	8	8.9*
CC(C)(C)OC(=O)N1CCCC(C(=O)Nc2cccc(C(=O)NCCCc3ccccc3)c2)C1 (stereo unspecified)	12*	0	10	9	4	20	10*
CC(=O)c1ccc(CCCC(=O)O)cc1	-5	0	1	1	0	·	·
O=C(NCC(=O)N1CCN(C(c2ccccc2)c2ccccc2)CC1)c1ccccc1Br	12*	1	14	3	5	20*	12*
NS(=O)(=O)c1ccc(NC(=O)N[C@@H](Cc2ccccc2)C(=O)O)cc1	9.8*	0	0	5	4	11	8
CC(=O)c1cccc(-c2ccnc3c2CC(C(=O)Nc2cccc(C(F)(F)F)c2)O3)c1 (stereo unspecified)	8.9*	0	5	1	1	14	9
O=C(Nn1c(-c2ccc(Br)cc2)nc2ccccc2c1=O)c1ccncc1	0	0	1	4	-1	·	·
CC1(C)Cc2c(sc(NC(=O)c3ccc4c(c3)OCCO4)c2C(N)=O)C(C)(C)N1	-1	1	-10	-388	-281	·	·
COc1ccc(F)cc1S(=O)(=O)Nc1ccc(C)cc1	11*	1	7	6	6	13	7
COc1cc2c(cc1OC)C(c1ccccc1)N(C(=O)c1ccco1)CC2 (stereo unspecified)	-1	-1	-6	-4	1	·	·
SMILES	ADAM17 inh	KLK7 zymogen act	ADAM10 inh	PLC-beta3 inh	PLC-gamma1 inh	ADAM10 counter	ADAM17 confirm
Cc1ccc(/C=N/NC(=O)C[n+]2ccccc2)s1	1	0	3	0	1	·	·
COc1ccc(-c2cc(-c3cc(C)ccc3O)[nH]n2)cc1	5	0	17	4	2	·	·
O=C(Nc1cccc(F)c1)Nc1ccc2c(c1)OCO2	10*	0	10	0	2	6	5
Cc1c(Cl)cccc1NC(=O)Cn1cccc1	-6	0	4	-1	-1	·	·
COc1ccc(-c2csc(NC(=O)C3CC(=O)N(Cc4ccco4)C3)n2)cc1 (stereo unspecified)	2	0	10	-4	1	·	·
Oc1ccccc1CN1CCCC(N2CCN(c3cccc(C(F)(F)F)c3)CC2)C1 (stereo unspecified)	9.0*	0	11	-2	2	24*	19*
CCCc1ccc(C(O)c2ncc(-c3ccccc3F)[nH]2)cc1 (stereo unspecified)	9.2*	0	16	4	3	9	5
CCCNS(=O)(=O)c1ccc(CCC(=O)N2CCN(CC)CC2)cc1	-6	-1	6	0	-1	·	·
CCOC(=O)COc1cc(OCC(=O)OCC)c2c3c(c(=O)oc2c1)CCCC3	-127	2	-313	-100	-63	·	·
CN(C)S(=O)(=O)c1cccc(NC(=O)c2cc(-c3cccs3)nn2-c2cccc(Cl)c2)c1	12*	0	13	-2	-1	14	12*
Cc1cc(C(=O)OCCN2C(=O)c3ccccc3C2=O)c2ccccc2n1	-6	0	-6	-6	-4	·	·
COC(=O)C(Cc1c[nH]c2ccccc12)NC(C)=O (stereo unspecified)	-2	0	0	2	5	·	·
O=C(NC(NC(=S)Nc1c(Cl)cccc1Cl)C(Cl)(Cl)Cl)OCc1ccccc1 (stereo unspecified)	12*	0	14	-2	0	33*	16*
CCc1nc(SCc2ccc(OCC(C)C)cc2)n[nH]1	10*	0	20*	0	2	15	7

High-throughput results (PubChem)
